In the library only some 1.3% were active in any assay of this set; here they are far more common.
pAkt inh = inhibitors of Akt phosphorylation; Neuro2A IGF-stimulated pAkt S473 HTRF, 20 min; stronger effect = lower value; activity change, % for hits at 50 µM; 0.32% of 360,000 active; AID 651550; in the data active = activity change below about -80%; inconclusive = mostly about -51% to -80%; note: % is set by controls: 0 for no effect and ±100 for the full control effect
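Neuro2A cells (4,500/well, DMEM with 0.5% FBS) were treated with compound at a single 50 µM final concentration, stimulated with 6 nM IGF for 20 min at 37 °C, and lysed. Phospho-Akt Ser473 was read by HTRF as 665/615 ratio ×10^4.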
RXFP1 agonist = activates the human relaxin receptor RXFP1 | 0.3% of 370,000 active | HEK293T-RXFP1 cAMP TR-FRET, 30 min; response scale: percent of porcine relaxin response, buffer zero | AID 2676 | Q9HBX9 | Potency, µM (doses to about 57.5 µM), for inactives: at the highest dose activation, actives largely listed as activators; active = well fitted activation curve with a large enough effect; inconclusive = small, poorly fitted or top-dose-only effect; note: potency is the fitted concentration of half-maximal effect; % is set by controls: 0 for no effect and ±100 for the full control effect; nearly all actives have a fitted effect of over 60% in size
Target sequence (Q9HBX9 whole entry, looked up): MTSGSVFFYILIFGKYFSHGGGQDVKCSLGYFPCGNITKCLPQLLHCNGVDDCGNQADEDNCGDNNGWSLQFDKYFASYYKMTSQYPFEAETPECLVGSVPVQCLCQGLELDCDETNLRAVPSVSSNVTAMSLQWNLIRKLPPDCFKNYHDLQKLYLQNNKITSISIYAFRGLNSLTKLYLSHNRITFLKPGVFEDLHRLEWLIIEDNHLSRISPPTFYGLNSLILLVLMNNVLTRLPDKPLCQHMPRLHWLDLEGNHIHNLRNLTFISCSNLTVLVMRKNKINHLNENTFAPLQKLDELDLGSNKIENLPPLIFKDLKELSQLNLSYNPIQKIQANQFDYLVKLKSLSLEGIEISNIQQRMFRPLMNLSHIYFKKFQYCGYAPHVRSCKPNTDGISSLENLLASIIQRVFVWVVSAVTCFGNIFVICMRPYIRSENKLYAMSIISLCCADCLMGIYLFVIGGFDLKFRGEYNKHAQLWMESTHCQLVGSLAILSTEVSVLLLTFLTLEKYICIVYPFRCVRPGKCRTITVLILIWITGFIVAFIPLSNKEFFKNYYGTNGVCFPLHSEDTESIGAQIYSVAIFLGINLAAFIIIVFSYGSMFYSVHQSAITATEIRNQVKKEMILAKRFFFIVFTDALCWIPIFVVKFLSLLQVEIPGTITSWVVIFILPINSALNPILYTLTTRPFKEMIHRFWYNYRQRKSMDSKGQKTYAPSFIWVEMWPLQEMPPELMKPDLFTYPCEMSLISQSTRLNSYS
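Agonist response is measured as cAMP accumulation in an RXFP1-transfected HEK293T line under PDE4 inhibition. Values are scaled between buffer-only and 29 nM porcine relaxin, and EC50s come from standard Hill equation fits.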
gsp ag = gsp mutant agonism; Potency, µM (highest dose often 76.9 µM), for the others: at the highest dose activation (cAMP increase), hits mostly activators; AID 624287; 0.13% of 340,000 active; gsp mutant cells, cAMP HTRF, 30 min; active = well fitted activation curve with a large enough effect; inconclusive = small, poorly fitted or top-dose-only effect, or another doubt; inactive = no such curve, though single readings can be large or run the other way; cell line not stated here;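 note: phosphodiesterase inhibitor Ro 20-1724 added with compounds to block cAMP breakdown; potency is the fitted concentration of half-maximal effect; nearly all actives have a fitted effect of over 60% in size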
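Cells stably selected in G418 were plated at 2000/well, grown 16-24 hr, then given compounds in DMSO with the PDE inhibitor […] (300 uM solution added) for 30 min at 37C; cAMP was read by HTRF.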
RXFP1 antag = RXFP1 (human) relaxin receptor antagonism; HEK293-RXFP1, relaxin-stimulated cAMP HTRF, 30 min; stronger effect = lower value; activity change, negative = inhibition, % at 57.5 µM; 0.59% of 350,000 active;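 active = activity change of -60% or lower, but not beyond a set lower limit; inconclusive = change between -60% and -40%, or beyond the set limit; inactive = change above -40%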; note: % is set by controls: 0 for no effect and ±100 for the full control effect
gsp antag = gsp mutant antagonism; gsp-mutant cells, cAMP HTRF, 30 min; Potency, µM (series often up to 76.9 µM), for the others: at the top dose activity change, negative = inhibition, most hits filed as inhibitors; 0.4% of 340,000 active; calls by dose curve; cell line not stated here;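 note: intracellular cAMP measured with PDE inhibitor Ro 20-1724 present during compound exposure; potency is the fitted concentration of half-maximal effect; % is set by controls: 0 for no effect and ±100 for the full control effect; nearly all actives have a fitted effect of over 65% in size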
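G418-selected cells were plated in DMEM/10% FBS for 16-24 h at 37C, then treated with compounds plus the PDE inhibitor […] (300 uM solution added) for 30 min at 37C. Intracellular cAMP was measured by HTRF after 30 min lysis at room temperature.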
* = called active by the depositor; i = inactive; ? = inconclusive; . = no result given; [ ] = another dose, or the depositor's remark.

SMILES | pAkt inh | RXFP1 agonist | gsp ag | RXFP1 antag | gsp antag
O=C(Nc1ccccc1C(=O)OCc1cc(=O)n2ccsc2n1)c1cccc(F)c1 | . | 8% | . | 10 | .
COC(=O)c1[nH]c2ccc(C)cc2c1NS(=O)(=O)c1ccc(F)c(C)c1 | i | 2% | 0%[15.4 µM] | -10 | -20%
CC(C)CC(=O)N1CCN(c2ccc(NC(=O)c3ccco3)cc2)CC1 | i | 1% | -69% | -11 | -8%
CCCN(Cc1cccs1)C(=O)Nc1cc(Cl)ccc1C | . | 1% | . | -3 | .
CC(=O)Nc1sc2c(c1C(c1ccccn1)N1CCCC1)CCCC2 (stereo not given) | i | -2% | -20%[15.4 µM] | -17 | 7%
O=C(CSc1ccc2ccccc2c1)Nc1ccncc1 | i | 3% | -3% | -10 | -14%
COc1cc(C(C)=O)ccc1OCC(=O)Nc1ccc(C)c(S(=O)(=O)N2CCCCCC2)c1 | i | 12% | 4% | -18 | 32µM*
CCCCN(CC)CCCNC(=O)c1ccc2c(c1)N(Cc1ccc(C)cc1)C(=O)c1ccccc1S2 | . | 1% | . | -66* | .
O=C(CSc1nc(-c2ccc(F)cc2)[nH]c1-c1ccc(F)cc1)Nc1ccc2c(c1)OCO2 | . | 2% | . | -60* | .
CCCCOc1ccc(-c2nonc2NC(=O)c2ccco2)cc1 | . | -1% | . | -11 | .
Cc1cccc(C)c1NC(=O)CSc1nc(C)c(CC(=O)c2ccc(Br)cc2)c(C)c1C#N | -102%* | 2% | ? | -14 | 19%
COc1cccc(C2C(C(=O)c3ccco3)=C(O)C(=O)N2CCN(C)C)c1OC (stereo not given) | i | 3% | 1% | 5 | -4%
O=C(CCOc1ccccc1)N(Cc1cccnc1)c1nc2c(F)cc(F)cc2s1 | . | 2% | . | -8 | .
CO[C@@H]1[C@@H](OC)[C@H](C)[C@@](O)(CC(=O)O)O[C@H]1[C@H](C)[C@H]1O[C@@]2(CC[C@@](C)([C@H]3CC[C@@](C)([C@@H]4O[C@@H]([C@H]5O[C@](C)(O)[C@H](C)C[C@@H]5C)C[C@@H]4OC4C[C@H](OC)[C@@H](OC)[C@H](C)O4)O3)O2)C[C@H](O)[C@H]1C (stereo not given in full) | . | . | . | -66* | .
O=C(NCCc1ccccc1Cl)c1ccc(Cn2c(=O)c3cccn3c3cccnc32)cc1 | . | 22µM* | . | 9 | .
C[C@H]1O[C@H](O[C@H]2[C@H](O[C@@H]3CC[C@@]4(C)C(CC[C@]5(C)C4CC=C4[C@@H]6CC(C)(C)CC[C@]6(C(=O)O[C@@H]6O[C@H](CO)[C@@H](O)[C@H](O)[C@H]6O)CC[C@]45C)C3(C)C)O[C@H](C(=O)O)[C@@H](O)[C@@H]2O)[C@@H](O)[C@@H](O)[C@@H]1O (stereo not given in full) | i | 0% | -35% | 0 | -4%
COc1ccc(NC(=O)CCc2c(C)nc3c(c2C)c(=O)n(C)c(=O)n3C)c(OC)c1 | . | 16% | . | . | .
COC(=O)c1ccc(CCc2cc(O)ccc2O)cc1 | i | . | 20% | -72* | 6%
CN(C)S(=O)(=O)N1CCC(Oc2cccc(C(=O)NCCC3=CCCCC3)c2)CC1 | i | -3% | -38% | -15 | 35µM*
O=C(NCc1ccccc1)c1cc(S(=O)(=O)N2CCOCC2)ccc1F | -114%* | 3% | -18% | 12 | 8%
O=[n+]1c2c(n([O-])c3cc(F)c(N4CCCC4)cc31)CCCC2 | i | 2% | 24% | 4 | 2%
CCc1ccc(-c2nc(NC(=O)c3ccc(OCC(=O)Nc4ccc(F)cc4)c(OC)c3)sc2C)cc1 | i | 32µM* | ? | 9 | 20%
Cc1ccsc1CCN1C(=O)N(c2ccc(F)cc2)C(=O)C1CC(=O)Nc1ccccc1 (stereo not given) | . | 0% | . | . | .
O=C(NCCc1ccccc1)c1nc2c(nnn2Cc2ccccc2Cl)c(=O)[nH]1 | . | 0% | 14% | -13 | 40µM*
CCCCCCCCCCCCCCC(O)C[N+](C)(CCO)CCO (stereo not given) | i | . | 4% | -61* | 4%
SMILES | pAkt inh | RXFP1 agonist | gsp ag | RXFP1 antag | gsp antag
c1cncc(CNc2ncnc3ccc(-c4ccco4)cc23)c1 | . | 3% | . | . | .
O=C1CCN(C(=O)Nc2cccc(Cl)c2)N1 | -120%* | 0% | 15% | -2 | 4%
COc1ccc(-c2csc(NC(=O)CSCC(=O)Nc3cc(C)on3)n2)cc1 | i | 0% | -63% | -7 | -10%
CCn1c(SCC(=O)N2CCc3ccccc3C2)nc2c1c(=O)n(C)c(=O)n2C | i | 10% | ? | -3 | 2%
CCN(CC)S(=O)(=O)c1ccc(C(=O)NCc2n[nH]c(=S)n2-c2ccc(Cl)c(Cl)c2)cc1 | i | 1% | 11%[15.4 µM] | -64* | -13%
O=C(CSc1n[nH]c(=O)n1C1CC1)Nc1ccccc1 | i | 1% | 21% | -4 | 4%
O=C(/C=C/c1ccccc1Cl)c1cccnc1 | i | 2% | 0% | -72* | 2%
CCC(CO)NCc1ccc(OC2CCCC2)cc1 (stereo not given) | i | 0% | -22% | -4 | 13%
COc1ccc(CCNC(=O)C(=O)NCC(c2ccco2)S(=O)(=O)c2ccccc2)cc1OC (stereo not given) | . | 0% | . | -3 | .
COCCN(CCOC)c1nc(-c2ccc(C)cc2)nc2ccccc12 | i | 3% | -16% | ? | 28µM*
COc1ccc(CNC(=O)c2ccc(N3CCCC3)c(NC(=O)NCc3ccc(F)cc3)c2)cc1 | . | 0% | . | -8 | .
Cc1ccc(Cn2c(CN3CCC(C(=O)NCCc4ccccc4)CC3)cc3ccccc32)cc1 | . | 0% | . | -20 | .
O=C(Nc1cccc([N+](=O)[O-])c1)c1cc2ccccc2cc1O | i | 2% | -24% | -69* | 14µM*
CCOC(=O)N1CCN(C(=O)CSCC(=O)Nc2nc(-c3ccc(-c4ccccc4)cc3)cs2)CC1 | i | 0% | -59% | -11 | 25µM*
CCN(CC)C(=O)c1sc(NC(=O)Cc2ccccc2)c(C#N)c1C | -115%* | -1% | 2% | -7 | 2%
CN(C)S(=O)(=O)Oc1ccsc1C(=O)Nc1ccccc1Cl | i | -1% | -41% | -6 | 28µM*
CC(=O)Nc1ccc(O)cc1[N+](=O)[O-] | i | 1% | -11%[15.4 µM] | -8 | 4%
COc1ccc(CCNC(=O)COC(=O)c2cnc(C)cn2)cc1 | -109%* | -4% | 28% | -10 | 1%
O=C(Nc1ccc(N2CCN(C(=O)c3cccs3)CC2)cc1)c1ccc(F)cc1 | i | 0% | -1% | -66* | -17%
CCCCCCCCCCCCCCCC[N+](C)(C)Cc1ccccc1 | . | . | . | -31 | .
COc1cccc(N2CCN(CC(=O)Nc3nc4c(s3)CC(C)CC4)CC2)c1 (stereo not given) | -89%* | 0% | ? | -2 | -15%
O=C(Nc1ccccc1)c1cnc(N2CCCCC2)c2ccccc12 | . | 6% | . | -68* | .
O=C(C1CCN(S(=O)(=O)Cc2ccccc2)CC1)N1CCN(c2cccc(C(F)(F)F)c2)CC1 | . | -5% | . | -11 | .
CCC1CN(C(=O)N2CCC(C(=O)NCCCc3ccccc3)CC2)c2ccccc2O1 (stereo not given) | . | 2% | . | -13 | .
CC1=Nc2ccc(C)cc2/C1=C/c1c(N)n2c(S(=O)(=O)C(C)C)nsc2nc1=O | i | 0% | -19% | -16 | 40µM*
O=C(NCC(=O)N1CCCCC1)c1sc2ccccc2c1Cl | i | 0% | 20% | 9 | 5%
COc1ccc(Br)cc1CNC(=O)c1cnc2sc(N3CCCCCC3)nn2c1=O | . | 2% | . | -23 | .
CCn1nnc(NC(=O)c2ccc(C(C)(C)C)cc2)n1 | -108%* | 1% | -8% | -17 | 3%

High-throughput results deposited in PubChem by National Center for Advancing Translational Sciences (NCATS).
